The test system of the first assay is PPARg homodimer (NR concentration 180 nM). Nature of the assay: PBM binding z-score (relative to random genomic background probes); higher = stronger binding; sequences stand for … in GC…GCGATTGACAGCGTAGAATGAAGG
In outline: (§1)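 For binding z-scores, the reference was random background probes on custom Agilent 4×180K protein-binding microarrays. These arrays were incubated 1 h with ligand-free nuclear receptor dimers in PBS pH 7.4, 2% milk, 0.02% Triton X-100, 1 mM DTT, 0.2 mg/mL BSA and 0.4 mg/ml salmon testes DNA. Fluorescence was scanned after antibody detection of each partner (one per run) and regression-normalized.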
With CCTCCTGGGCCAAGGTCATTGATCAGTCAAAGCA, the PBM binding z-score came out at 1.55.

ATCTCTGGGTAAAGTTCAGTGAAAGATCGATAGA yielded a PBM binding z-score of 1.32. Still for that read-out and setting: then CTCGAAAGGTTGTGCTCAGGTGAGTATACCAAAC, with 0.203.

On to ATCGAAAGGTCGTGAGGTGAGTATTCAGAAAGGC, for which the PBM binding z-score turned out to be 1.83. For AGAATGAGGTTACCAACGATCAGGGAAACGCTTG, the PBM binding z-score was found to be 0.587. The same measure, in the same setting: then TCATCTAGGTAAAAGGTGAAAGTCGGTGTGGTAA, with 2.69; and TCTAGCAGGCCAGAGGGTCTCTCAAGAGGTACGG, with -0.634; and CAAACTAGGTCACCGGAAGGTCACAGTCCGCATG, with 8.88. The same measure, in the same setting: then ATCTCTAGGAAAAAGTTCAGTGAATCCCGAGGAT, with 0.423; and TCTAGTTGGTTAAAGGTCACACACTCGAAATGCG, with 4.61. Take CGTCGAAGGTCAAGGTCAGTGAAAGAGACTCGAA: the PBM binding z-score was 2.78. With CCGACTGGGGCAAGGTTACCAGAACGCACAGCCA, the PBM binding z-score was determined as 0.502.

Sequence TCTTGTAGATCAAAGGTGAAGAAAGCCGAAGCCT registered a PBM binding z-score of 0.161. Same read-out and setting: then ATATGTAGGTTAGCTGGGGTCATTCGGACTAGGC, with 4.23. Same read-out and setting: then TCTCGGAGGACTCGAAGGTCAGAGCTTTCCAGAG, with 0.353; and CCGAGTAGGTGATGGGGCATTCAGGCAACGGTGA, with 0.758; and TCGAGTAGGGTAGGGGCATTCAGAATGGCGTCGA, with 0.484. Same read-out and setting: the same measure for TCATATACGTAAAAGGTGAAAGTCGGTGTGGTAA: 1.84.

The subject of a further assay is PXR:RXRa (NR concentration 270 nM, RXRa partner concentration 90 nM). The description is as above. In a few lines: as §1
TCGAGTAGGTTAGGGGCATTCACAATGGCGTCGA registered a PBM binding z-score of 0.481. As for TCAAATAGGTAAACAGGTGAAAGTCCGTAAGTTA, the PBM binding z-score is 0.682. The same measure, in the same setting: then CTACCAAGGTGAACAAGGTCGGTGATTACTATTC, with 0.812; and GCATATAGGTAATACAAGGTGAATGTCCGATTGT, with 0.286; and CATCAAAGTTCAAGGTAACGTAACAGAAAGCAGC, with 4.19. Still for that read-out and setting: then ATATGTAGGTTAGCTGGGATCATTCAGACTAGGC, with 1.21; and ACTTACGGTTCAACGAGGTTATAGCACGCGTATA, with 4.06. On to CCTACTCGGCCAAAGGTCATTGATTCCAATGCTC, for which the PBM binding z-score came to 5.38. The same measure, in the same setting: the same measure for CCTAGTTGGTCAGGAGGTGACACACCGGATATGA: 0.171. Same read-out and setting: then TGACCAAGGTGAAGGTCGTTGATCCCTCTGTAGA, with 1.26; and GGAACGAGGGCATACGAGTTGATAGCATGGCGAT, with 3.18. With TCTATTAGTTGAAGGGCGACCGACGAGTCCGTTT, the PBM binding z-score came out at 0.655. On the same count and under the same terms, then TCTTGTAGATCAAGCAGGTTGAGAAAGCCTGAGT, with 0.124; and ACAGACAGGTGATGAATGTAACTCAGGCTATCAT, with -0.102.

On to AGAATGAGGTTACCACAGATCAGGGAAACGCTTG, for which the PBM binding z-score turned out to be 1.05. Same read-out and setting: the same measure for ACAGACAGGTGAGGAAGGTAACTCAGGCTATCAT: -0.058. Sequence GATACAGGGTCAAGCCCAGAGTACGCGTATTGAT gave a PBM binding z-score of 3.87. Still for that read-out and setting: then CCTTACGGGTCAAGGCTATAGCACGGGTGGTACG, with 2.58; and CCTAGTTGGTCAGTAGGTCACACACCGGATATGA, with 1.68; and AATCGGAGGACAAAGGTCAGAGCTACGCCAGTGA, with 3.75. For CAAACTAGGTCAAGAGGACAAAGTCCGCTTCCCG, the PBM binding z-score was found to be 1.37. On the same count and under the same terms, then CCTAGCAGGCCAGGGTCATTCAAGCATTTCGCTT, with 3.11; and CCTCCTGGGCCAAGGTCATTGATCAGTCAAAGCA, with 3.38.

For ATCTCTGGGTAAAGTTCAGTGAAAGATCGATAGA, the PBM binding z-score is 2.12. Still for that read-out and setting: the same measure for CTCGAAAGGTTGTGCTCAGGTGAGTATACCAAAC: 0.645; for ATCGAAAGGTCGTGAGGTGAGTATTCAGAAAGGC: 3.37. Same read-out and setting: the same measure for AGAATGAGGTTACCAACGATCAGGGAAACGCTTG: 0.991; for TCATCTAGGTAAAAGGTGAAAGTCGGTGTGGTAA: 1.53.

With TCTAGCAGGCCAGAGGGTCTCTCAAGAGGTACGG, the PBM binding z-score is -0.569. Turning to CAAACTAGGTCACCGGAAGGTCACAGTCCGCATG, the PBM binding z-score came out at 5.64. On the same count and under the same terms, then ATCTCTAGGAAAAAGTTCAGTGAATCCCGAGGAT, with 0.837; and TCTAGTTGGTTAAAGGTCACACACTCGAAATGCG, with 5.24.

In turn, CGTCGAAGGTCAAGGTCAGTGAAAGAGACTCGAA returned a PBM binding z-score of 4.3. In the case of CCGACTGGGGCAAGGTTACCAGAACGCACAGCCA, the PBM binding z-score amounted to 0.259. On the same count and under the same terms, then TCTTGTAGATCAAAGGTGAAGAAAGCCGAAGCCT, with 0.885. The sequence ATATGTAGGTTAGCTGGGGTCATTCGGACTAGGC returned a PBM binding z-score of 6.74.

On to TCTCGGAGGACTCGAAGGTCAGAGCTTTCCAGAG, for which the PBM binding z-score worked out at 1.04. On to CCGAGTAGGTGATGGGGCATTCAGGCAACGGTGA, for which the PBM binding z-score was -0.262. The same measure, in the same setting: then TCGAGTAGGGTAGGGGCATTCAGAATGGCGTCGA, with 0.566; and TCATATACGTAAAAGGTGAAAGTCGGTGTGGTAA, with 1.35.

Values taken from the supplement of paper PMC6555819.
